Test results: PubChem BioAssay (Tox21)
Records with an inconclusive call do not appear. Entries that show only a call come without a potency. The source made the active and inactive calls. Unless noted, the call rests on the fitted dose curve.

What was measured:
[1] = qHTS assay to identify small molecule antagonists of the sonic hedgehog signaling (Shh) pathway (AID 1259369); further: nearly all actives have a fitted effect of over 45% in size
Outline: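 NIH/3T3 stable Gli1-Luc clone, 2,000 cells/well, 4hr settle; cpd + conditioned medium 24hr; Luc reagent 30min RT; luminescence.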

[2] = molecular target: Estrogen receptor beta (Homo sapiens) (UniProt Q92731); assay: qHTS assay to identify small molecule antagonists of the estrogen receptor beta (ER-beta) signaling pathway (AID 1259378; active means well fitted inhibition curve with a large enough effect in the signal ratio in the repeat runs, not every such curve was filed as active; the % refers to the signal ratio)
Chain of Estrogen receptor beta (Homo sapiens) (Q92731 whole entry, looked up): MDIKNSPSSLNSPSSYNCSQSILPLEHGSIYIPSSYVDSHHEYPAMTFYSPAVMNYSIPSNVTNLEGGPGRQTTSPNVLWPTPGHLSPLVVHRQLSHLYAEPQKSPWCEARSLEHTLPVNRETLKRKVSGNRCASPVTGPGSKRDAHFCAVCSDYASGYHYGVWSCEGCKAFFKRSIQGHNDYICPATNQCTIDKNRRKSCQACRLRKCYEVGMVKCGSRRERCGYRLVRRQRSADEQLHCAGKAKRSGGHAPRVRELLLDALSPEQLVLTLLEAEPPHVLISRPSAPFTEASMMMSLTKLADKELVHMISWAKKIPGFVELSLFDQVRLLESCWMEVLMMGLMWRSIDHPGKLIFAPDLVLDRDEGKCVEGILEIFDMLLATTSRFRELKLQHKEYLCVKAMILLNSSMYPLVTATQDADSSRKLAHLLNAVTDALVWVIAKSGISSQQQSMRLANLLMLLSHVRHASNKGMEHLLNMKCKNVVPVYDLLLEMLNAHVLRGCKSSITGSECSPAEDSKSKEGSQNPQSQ
Outline: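 ER-beta-UAS-bla HEK293T cells in 2% charcoal-stripped FBS medium treated with compound plus 1nM final 17-beta-estradiol for 16 hr at 37C. Beta-lactamase reporter read by FRET substrate fluorescence after 2 hours at room temperature.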

[3] = qHTS assay to identify small molecule agonists of the androgen receptor (AR) signaling pathway in the presence of an antagonist - cell viability counter screen (AID 1259379; active means well fitted curve in the direction sought with a large enough effect in the repeat runs; an effect the other way counts as inactive or inconclusive; further: nearly all actives have a fitted effect of over 25% in size; further: potency means the concentration at half of the fitted maximal effect)
Outline: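 MDA-kb2 viability measured by CellTiter-Fluor fluorescence in the same wells as the luciferase signal; nilutamide 3.0uM final; 15-point compound titration; 16 hr at 37C.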

[4] = qHTS assay to identify small molecule agonists of the estrogen receptor beta (ER-beta) signaling pathway - cell viability counter screen (AID 1259380; active means well fitted curve in the direction sought with a large enough effect in the repeat runs; an effect the other way counts as inactive or inconclusive; further: nearly all actives have a fitted effect of over 30% in size)
Outline: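 Measured: luminescence from CellTiter-Glo after 30 min at room temperature, added to wells already read for the LiveBLAzer FRET reporter (2 hr substrate); ER-beta-UAS-bla HEK293T cells had 16 hr compound treatment at 37C, 5% CO2.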

[5] = qHTS assay to identify small molecule antagonists of the estrogen receptor beta (ER-beta) signaling pathway - cell viability counter screen (AID 1259382; active means well fitted curve in the direction sought with a large enough effect in the repeat runs; an effect the other way counts as inactive or inconclusive; further: series mostly up to about 92 µM; nearly all actives have a fitted effect of over 55% in size)
Outline: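 Readout: luminescence, CellTiter-Glo, same wells as bla assay. System: ER-beta-UAS-bla GripTite HEK293T, 2% charcoal-stripped FBS. Exposure: compounds plus 1nM 17-beta-estradiol, 16 hr, 37C.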

[6] = molecular target: Estrogen receptor (Homo sapiens) (UniProt P03372); assay: qHTS assay to identify small molecule agonists of the estrogen receptor alpha (ER-alpha) signaling pathway in the presence of an antagonist (AID 1259383); further: nearly all actives have a fitted effect of over 15% in size; further: potency means the concentration at half of the fitted maximal effect; on activation: top concentration of the series differs between compounds
Chain of Estrogen receptor (Homo sapiens) (P03372 whole entry, looked up): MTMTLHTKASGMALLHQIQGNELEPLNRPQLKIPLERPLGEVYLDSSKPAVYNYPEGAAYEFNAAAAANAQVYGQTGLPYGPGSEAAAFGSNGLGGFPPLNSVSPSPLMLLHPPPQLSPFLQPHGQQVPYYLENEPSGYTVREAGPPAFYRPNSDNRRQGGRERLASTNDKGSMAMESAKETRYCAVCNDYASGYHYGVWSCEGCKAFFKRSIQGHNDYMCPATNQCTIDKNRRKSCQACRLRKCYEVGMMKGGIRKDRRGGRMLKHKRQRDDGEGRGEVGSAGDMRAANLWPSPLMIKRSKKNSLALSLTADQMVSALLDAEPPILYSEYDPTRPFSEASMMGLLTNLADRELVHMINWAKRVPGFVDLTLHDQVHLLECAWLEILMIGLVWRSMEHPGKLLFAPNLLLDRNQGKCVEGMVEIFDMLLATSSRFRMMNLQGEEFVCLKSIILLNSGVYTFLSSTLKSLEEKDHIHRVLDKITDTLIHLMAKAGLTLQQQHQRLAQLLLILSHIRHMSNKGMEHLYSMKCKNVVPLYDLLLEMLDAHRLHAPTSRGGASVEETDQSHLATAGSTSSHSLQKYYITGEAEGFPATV
Outline: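 Quantitative HTS confirmation: compounds titrated at 15 concentrations onto estrogen-deprived VM7Luc4E2 cells carrying a four-ERE luciferase construct, with ICI-182,780 present at 10.0nM final. Signal is luminescence after 22hr exposure.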

[7] = qHTS assay to identify small molecule agonists or antagonists of the thyroid stimulating hormone receptor (TSHR) signaling pathway - wild type cell line counter screen (AID 1259384)
Outline: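 Wild-type Hek293 cells, 800/well, 18 h at 37C, then compound with Ro20-1724 for 30 min RT. cAMP by HTRF (cAMP-d2/anti-cAMP cryptate), 1 h RT, fluorescence read. 15 concentrations, triplicates.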

[8] = molecular target: Thyrotropin receptor (Homo sapiens) (UniProt P16473); assay: qHTS assay to identify small molecule antagonists of the thyroid stimulating hormone receptor (TSHR) signaling pathway (AID 1259385); further: nearly all actives have a fitted effect of over 20% in size; further: potency means the concentration at half of the fitted maximal effect
Chain of Thyrotropin receptor (Homo sapiens) (P16473 whole entry, looked up): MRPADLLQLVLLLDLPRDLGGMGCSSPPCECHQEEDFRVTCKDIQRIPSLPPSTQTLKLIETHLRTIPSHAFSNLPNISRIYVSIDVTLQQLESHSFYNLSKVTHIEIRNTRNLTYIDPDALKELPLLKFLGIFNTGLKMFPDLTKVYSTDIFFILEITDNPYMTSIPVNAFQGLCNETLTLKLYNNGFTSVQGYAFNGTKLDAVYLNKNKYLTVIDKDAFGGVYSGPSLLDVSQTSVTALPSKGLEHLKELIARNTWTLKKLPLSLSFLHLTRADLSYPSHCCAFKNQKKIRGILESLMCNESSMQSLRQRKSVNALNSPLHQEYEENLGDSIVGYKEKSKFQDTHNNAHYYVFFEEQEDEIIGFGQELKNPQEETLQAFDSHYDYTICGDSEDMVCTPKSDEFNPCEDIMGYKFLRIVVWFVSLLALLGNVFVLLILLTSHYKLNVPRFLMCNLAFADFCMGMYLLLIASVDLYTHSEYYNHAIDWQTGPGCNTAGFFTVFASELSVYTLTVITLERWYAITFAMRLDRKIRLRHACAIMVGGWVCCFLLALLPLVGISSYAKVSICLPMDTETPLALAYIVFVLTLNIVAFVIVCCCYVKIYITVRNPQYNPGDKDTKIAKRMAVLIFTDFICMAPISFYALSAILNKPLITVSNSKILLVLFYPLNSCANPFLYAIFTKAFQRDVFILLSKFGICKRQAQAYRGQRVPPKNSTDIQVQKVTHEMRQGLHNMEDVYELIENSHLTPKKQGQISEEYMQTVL
Outline: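 TSHR-HEK293 cells (800/well) plated 18 h, then compounds with Ro20-1724 and TSH at 1.5 ng/mL final, 30 min at room temperature. cAMP quantified by HTRF (cAMP-d2/anti-cAMP-cryptate, 1 h); 15 concentrations in triplicate.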

[9] = qHTS assay to identify small molecule agonists of the estrogen receptor alpha (ER-alpha) signaling pathway in the presence of an antagonist - cell viability counter screen (AID 1259386; active means well fitted curve in the direction sought with a large enough effect in the repeat runs; an effect the other way counts as inactive or inconclusive;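 further: cells exposed to compounds for 22 h at 37 °C before the viability read; nearly all actives have a fitted effect of over 30% in size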; further: potency means the concentration at half of the fitted maximal effect)
Outline: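 The test measures whether compounds kill ER-alpha reporter cells (VM7Luc4E2) under antagonist co-treatment (ICI-182,780, 10.0nM). Fluorescence from CellTiter-Fluor is read after a 22hr exposure.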

[10] = molecular target: Progesterone receptor (Homo sapiens) (UniProt P06401); assay: qHTS assay to identify small molecule agonists of the progesterone receptor (PR) signaling pathway (AID 1346784); further: nearly all actives have a fitted effect of over 30% in size
Chain of Progesterone receptor (Homo sapiens) (P06401 whole entry, looked up): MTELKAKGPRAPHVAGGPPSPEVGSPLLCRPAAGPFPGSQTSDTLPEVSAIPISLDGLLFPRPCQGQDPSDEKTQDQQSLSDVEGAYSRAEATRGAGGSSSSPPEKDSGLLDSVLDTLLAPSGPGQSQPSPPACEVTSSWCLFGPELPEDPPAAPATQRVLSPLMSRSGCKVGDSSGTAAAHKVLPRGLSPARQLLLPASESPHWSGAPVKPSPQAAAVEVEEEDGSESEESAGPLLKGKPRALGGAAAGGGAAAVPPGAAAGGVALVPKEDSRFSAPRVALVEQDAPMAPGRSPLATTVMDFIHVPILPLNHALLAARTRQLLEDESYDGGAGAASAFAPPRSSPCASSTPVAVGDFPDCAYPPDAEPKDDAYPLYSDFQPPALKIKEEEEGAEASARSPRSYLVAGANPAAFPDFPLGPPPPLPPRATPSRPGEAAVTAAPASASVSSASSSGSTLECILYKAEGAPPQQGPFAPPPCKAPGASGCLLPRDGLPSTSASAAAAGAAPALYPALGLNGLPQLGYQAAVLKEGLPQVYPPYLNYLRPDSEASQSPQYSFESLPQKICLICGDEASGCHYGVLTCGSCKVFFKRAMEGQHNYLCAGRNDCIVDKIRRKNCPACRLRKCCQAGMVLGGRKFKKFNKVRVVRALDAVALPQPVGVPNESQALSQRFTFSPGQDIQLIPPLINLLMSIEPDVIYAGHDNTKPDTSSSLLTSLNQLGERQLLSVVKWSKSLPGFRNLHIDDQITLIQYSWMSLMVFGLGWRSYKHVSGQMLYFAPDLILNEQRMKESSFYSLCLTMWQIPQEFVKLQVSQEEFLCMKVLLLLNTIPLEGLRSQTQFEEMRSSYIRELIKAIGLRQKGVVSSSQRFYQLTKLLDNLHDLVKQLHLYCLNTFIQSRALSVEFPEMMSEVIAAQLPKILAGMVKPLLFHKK
Outline: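 Using charcoal-stripped serum (2%) to limit endogenous steroids, PR-UAS-bla HEK 293T cells received compounds for 16 hr at 37C after 6 hr plating; beta-lactamase FRET fluorescence was recorded following 2 hr substrate loading at room temperature.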

[11] = molecular target: Progesterone receptor (Homo sapiens) (UniProt P06401); assay: qHTS assay to identify small molecule antagonists of the progesterone receptor (PR) signaling pathway (AID 1346795; active means well fitted inhibition curve with a large enough effect in the signal ratio in the repeat runs, not every such curve was filed as active; the % refers to the signal ratio; further: potency means the concentration at half of the fitted maximal effect)
Outline: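 Inhibition of R5020-induced (1 nM final) beta-lactamase reporter signal in PR-UAS-bla HEK293T cells was scored by FRET fluorescence after overnight (16 hr) compound treatment.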

[12] = qHTS assay to identify small molecule antagonists of the progesterone receptor (PR) signaling pathway - cell viability counter screen (AID 1346798; active means well fitted curve in the direction sought with a large enough effect in the repeat runs; an effect the other way counts as inactive or inconclusive; further: series mostly up to about 92 µM; nearly all actives have a fitted effect of over 50% in size)
Outline: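 ATP content as viability readout: CellTiter-Glo luminescence, 30 min room temperature, in PR-UAS-bla HEK293T cells after 16 hr compound/R5020 treatment at 37C and 5% CO2.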

[13] = qHTS assay to identify small molecule antagonists of the TGF-beta/Smad signaling pathway - cell viability counter screen (AID 1346824; active means well fitted curve in the direction sought with a large enough effect in the repeat runs; an effect the other way counts as inactive or inconclusive; further: nearly all actives have a fitted effect of over 50% in size)
Outline: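 SBE-bla HEK 293T cells, incubated overnight, then compound plus 0.25 ng/mL TGF-beta1 (stock added) for 5 hr at 37 C. Viability was read in the same wells by CellTiter-Glo luminescence after 30 min at room temperature.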

[14] = qHTS assay to identify small molecule agonists of the TGF-beta/Smad signaling pathway (AID 1346859; active means well fitted activation curve with a large enough effect in the signal ratio in the repeat runs, not every such curve was filed as active; the % refers to the signal ratio; further: series mostly up to about 77 µM)
Outline: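 Stable Smad binding element-beta-lactamase HEK 293T cells; 5 hr compound exposure at 37 C under 5% CO2; 2 hr room-temperature substrate step; fluorescence excited at 405 nm, collected at 460 nm and 530 nm.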

[15] = molecular target: Thyrotropin-releasing hormone receptor (Homo sapiens) (UniProt P34981); assay: qHTS assay to identify small molecule antagonists of the thyrotropin-releasing hormone receptor (TRHR) signaling pathway (AID 1346877; active means well fitted inhibition curve with a large enough effect in the repeat runs, not every such curve was filed as active; further: series mostly up to about 51 µM)
Chain of Thyrotropin-releasing hormone receptor (Homo sapiens) (P34981 whole entry, looked up): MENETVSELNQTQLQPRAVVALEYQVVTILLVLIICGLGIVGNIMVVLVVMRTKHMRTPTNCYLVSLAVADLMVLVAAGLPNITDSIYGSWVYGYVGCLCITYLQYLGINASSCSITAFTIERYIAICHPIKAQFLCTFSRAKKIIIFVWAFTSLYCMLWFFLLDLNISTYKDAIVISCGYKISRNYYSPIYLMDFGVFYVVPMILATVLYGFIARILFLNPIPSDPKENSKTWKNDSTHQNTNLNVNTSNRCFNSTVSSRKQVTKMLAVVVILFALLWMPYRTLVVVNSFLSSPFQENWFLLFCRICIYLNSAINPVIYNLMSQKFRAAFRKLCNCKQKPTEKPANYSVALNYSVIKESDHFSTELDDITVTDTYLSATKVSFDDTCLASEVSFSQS
Outline: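 Overnight-plated (18 h, 37 °C) HEK293 cells expressing TRHR were dye-loaded 2 h, treated with compound, then stimulated with TRH at 1 nM final. Fluorescence intensity was captured every second for 3 min.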

[16] = molecular target: Thyrotropin-releasing hormone receptor (Homo sapiens) (UniProt P34981); assay: qHTS assay to identify small molecule agonists of the thyrotropin-releasing hormone receptor (TRHR) signaling pathway (AID 1346891);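 further: HEK293 cells expressing TRHR with calcium dye readout; series mostly up to about 58 µM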
Outline: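 In 1536-format, 1500 TRHR-Hek293 cells per well grew 18 h, took up calcium dye for 2 h at 37 °C, received compound, and were read kinetically; 15-point titrations, triplicates.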

[17] = qHTS assay to identify small molecule agonists of the progesterone receptor (PR) signaling pathway - cell viability counter screen (AID 1346799); further: nearly all actives have a fitted effect of over 45% in size
Outline: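 Cytotoxicity in PR-bla HEK293T cells: 16 h compound, 37C; CellTiter-Glo added post-FRET read; luminescence after 30 min RT.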

[18] = qHTS assay to identify small molecule agonists of the TGF-beta/Smad signaling pathway - cell viability counter screen (AID 1346829; active means well fitted curve in the direction sought with a large enough effect in the repeat runs; an effect the other way counts as inactive or inconclusive; further: top concentration of the series differs between compounds; nearly all actives have a fitted effect of over 45% in size)
Outline: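 SBE-bla HEK 293T cells plated overnight, compound exposure 5 hr at 37 C. Viability read in the same wells by CellTiter-Glo luminescence after 30 min at room temperature, following the beta-lactamase read.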

[19] = molecular target: Estrogen receptor beta (Homo sapiens) (UniProt Q92731); assay: qHTS assay to identify small molecule agonists of the estrogen receptor beta (ER-beta) signaling pathway (AID 1259377; active means well fitted activation curve with a large enough effect in the signal ratio in the repeat runs, not every such curve was filed as active; the % refers to the signal ratio)
Outline: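 In HEK293T cells bearing a UAS-beta-lactamase reporter under ER-beta control, DMSO-delivered compounds were incubated for 16 hr at 37C. Activity was detected as fluorescence 2 hours after LiveBLAzer B/G FRET substrate addition.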

Compound	Potency [1]	Potency [2]	Potency [3]	Potency [4]	Potency [5]	Potency [6]	outcome [7]	Potency [8]	Potency [9]	Potency [10]	Potency [11]	Potency [12]	Potency [13]	Potency [14]	Potency [15]	outcome [16]	Potency [17]	Potency [18]	Potency [19]
O=C(Nc1ccc2c(O)c(N=Nc3ccc(N=Nc4ccc(S(=O)(=O)O)cc4)cc3)c(S(=O)(=O)O)cc2c1)c1ccccc1	inactive	inactive	21.7 µM (active)	inactive	inactive	inactive	inactive	inactive	13.7 µM (active)	inactive	inactive	inactive	inactive	inactive	inactive	inactive			
O=C(O)Cc1ccc2c(c1)C(=O)c1ccccc1CO2	inactive	inactive	inactive	inactive	inactive	inactive	inactive	inactive	inactive	inactive	inactive	inactive	inactive				inactive	inactive	
C#C[C@]1(OC(C)=O)CC[C@H]2[C@@H]3CCC4=C/C(=N/O)CC[C@@H]4[C@H]3CC[C@@]21CC	inactive		inactive			2.11 µM (active)	inactive	0.422 µM (active)	inactive		29.8 µM (active)		inactive	inactive	inactive	inactive			inactive
CCCNCCC	inactive		inactive		inactive		inactive	inactive	inactive	inactive		inactive		inactive	inactive	inactive	inactive	inactive	inactive
